Screening results as filed in PubChem BioAssay.
Only some compounds are listed: those with a hit (about 0.74% of all), similar ones and a draw of the others.
UGM FP inh: M. tuberculosis UGM enzyme inhibitors, primary screen, biochemical, fluorescence polarization, single point. UDP-galactopyranose mutase (Mycobacterium tuberculosis (strain ATCC 25618 / H37Rv)), …. purified UGM, fluorescence polarization probe displacement. inhibition, % at 10 µM. 320,000 tested, 0.06% active; in the data active means inhibition above about 10%, passing the limit was not always enough
Target sequence (P9WIQ1 whole entry, looked up): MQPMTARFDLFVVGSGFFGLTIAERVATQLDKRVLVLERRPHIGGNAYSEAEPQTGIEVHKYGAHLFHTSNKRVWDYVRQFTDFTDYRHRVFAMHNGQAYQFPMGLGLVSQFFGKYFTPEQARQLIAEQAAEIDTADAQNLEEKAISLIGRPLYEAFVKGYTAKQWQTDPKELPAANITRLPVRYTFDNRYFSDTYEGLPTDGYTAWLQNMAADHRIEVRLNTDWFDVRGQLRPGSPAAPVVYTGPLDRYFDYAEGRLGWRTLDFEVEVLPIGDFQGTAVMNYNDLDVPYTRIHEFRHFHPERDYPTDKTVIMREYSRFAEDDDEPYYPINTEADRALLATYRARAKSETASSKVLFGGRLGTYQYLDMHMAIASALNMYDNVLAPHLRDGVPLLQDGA
Vc quorum ag-1: inducers of Vibrio cholerae quorum light production without autoinducers, primary screen, BH1578 luxS cqsA deficient, single point; activation, % at 18.7 µM; 350,000 tested, 0.16% active; AID 588436, 2011; V. cholerae BH1578 lux reporter, luminescence, 6 h; in the data active means activation mostly above about 9.7%, no sharp cut-off
Mtb bLac sens: beta-lactam sensitization of Mtb H37Rv, H37Rv; M. tuberculosis H37Rv growth with meropenem, percent inhibition; inhibition, % at 25 µM; 330,000 tested, 0.27% active;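 further: growth measured after seven days incubation then overnight dye step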
Rv3671c protease: Rv3671c serine protease inhibitors, primary screen, biochemical, fluorescence polarization, M. tuberculosis H37Rv; P9WHR9; inhibition, % at 5.96 µM; 320,000 tested, 0.048% active; AID 2606, 2010; in the data active means inhibition above about 38%;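 further: extracellular domain of Rv3671c used as enzyme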
FadD28 binding: inhibitors of FadD28 bisubstrate probe binding, primary screen, biochemical, fluorescence polarization, single point; Mycobacterium tuberculosis FadD28 fatty-acid-AMP ligase; inhibition, % at 12.5 µM; 360,000 tested, 0.22% active; AID 588549, 2011; in the data active means inhibition above about 8.5%, passing the limit was not always enough
MazEF act: activators of E. coli MazEF toxin-antitoxin RNase, primary screen, biochemical, fluorescence, uHTS; Endoribonuclease toxin MazF (Escherichia coli (strain K12)), P0AE70; FAM/BHQ RNA-DNA oligo cleavage fluorescence, 5 h; activation, % at 20 µM; 350,000 tested, 0.32% active; in the data active means activation above about 50%
Vc quorum ag-2: V. cholerae lux activation without autoinducers – BH1578 luxS cqsA deficient, cherry-pick, plate reader, dose response. V. cholerae BH1578 lux reporter, luminescence, 6 h. AID 602243, 2012. 620 tested, under 10 active. activation, % at 50 µM. shares compounds with Vc quorum ag-1
Large screens that a line does not name were inactive (follow-up assays come after a bar, where shown). Unless noted, how the calls were made is not given here.

CCOC(=O)Cn1nc(C)n(-c2ccc(C(C)C)cc2)c1=O	none | Vc quorum ag-2 inactive
CCOC(=O)/C(C#N)=C1/C=Nc2ccccc2N1	none
O=C(CSc1ccc2c(c1)OCCO2)Nc1ccccc1	none (no result: UGM FP inh, Mtb bLac sens, Rv3671c protease)
O=C(NCCC(=O)N1CCN(c2ccc(F)cc2)CC1)c1ccco1	none (no result: UGM FP inh, Mtb bLac sens, Rv3671c protease) | Vc quorum ag-2 inactive
COc1ccc(Cc2nn[nH]n2)cc1	Vc quorum ag-1 7.6 | Vc quorum ag-2 inactive
Cn1nnnc1NCc1cccc(Cl)c1	FadD28 binding inconclusive
CC(=O)Nc1ccc(S(=O)(=O)NCC(=O)OC(C)c2ccccc2Cl)cc1 (stereo not given)	none
O=c1c2cc(N3CCOCC3)ccc2[nH]c(=S)n1CC1CCCO1 (stereo not given)	none | Vc quorum ag-2 inactive
CCn1nnnc1SCC(=O)c1ccc2c(c1)OCCO2	Vc quorum ag-1 active | Vc quorum ag-2 inactive
CCOC(=O)CC1C(=O)NCCN1C(=O)c1cccc(C(F)(F)F)c1 (stereo not given)	Vc quorum ag-1 17 | Vc quorum ag-2 inactive
O=C(NCC(F)(F)F)Nc1ncccn1	Vc quorum ag-1 15 | Vc quorum ag-2 inactive
CCOC(=O)C1=C(C)N=C2SCCC(=O)N2C1c1cc(Br)ccc1OC (stereo not given)	none | Vc quorum ag-2 inactive
Cc1ccc(OCCNC(=O)c2ccco2)cc1C	Vc quorum ag-1 active | Vc quorum ag-2 inactive
CCc1ccc(OCCNC(=O)c2ccco2)cc1	Mtb bLac sens inconclusive (no result: Vc quorum ag-1) | Vc quorum ag-2 inactive
O=C(NCc1ccccc1)C1CCCN(S(=O)(=O)c2cccnc2)C1 (stereo not given)	none | Vc quorum ag-2 inactive
O=C1c2cc(CO)cc(O)c2C(=O)c2c(O[C@@H]3OC(CO)[C@@H](O)[C@@H](O)[C@@H]3O)cccc21 (stereo not given in full)	none
O=c1c2cc(Br)ccc2nc(-c2cccc(C(F)(F)F)c2)n1O	Vc quorum ag-1 18 | Vc quorum ag-2 inactive
O=C(CSc1nnnn1-c1ccccc1)NCCCN1CCCC1=O	none
COc1cccc(/C=N/NC(=S)Nc2cccc(S(=O)(=O)N(C)C)c2)c1	none
CCOc1ccc(/C(O)=C2/C(=O)C(=O)N(CCOCCO)C2c2ccccn2)cc1 (stereo not given)	none | Vc quorum ag-2 inactive
CCc1nc(NCCCN2CCOCC2)c2oc3ccccc3c2n1	none | Vc quorum ag-2 inactive
CCCOc1cc(C)c(S(=O)(=O)NCCOC)cc1C	none | Vc quorum ag-2 inactive
NS(=O)(=O)c1ccc(NC(=S)NC2CCCCC2)cc1	none
Cc1ccc(F)c(CNC(=O)C2CCC(=O)N(CCCN3CCCC3=O)C2)c1F (stereo not given)	none
COCCn1c2nc(=O)n(-c3ccccc3)c(=O)c-2nc2ccccc21	none (no result: UGM FP inh, Mtb bLac sens, Rv3671c protease)
S=C(c1ccc(N2CCOCC2)cc1)N1CCCCC1	Vc quorum ag-1 20 | Vc quorum ag-2 inactive
COCCCNC(=O)c1ccc2c(=O)n(C3CCCC3)c(=S)[nH]c2c1	none | Vc quorum ag-2 inactive
O=C(CSc1nc(=O)n(CCN2CCOCC2)c2c1CCCC2)Nc1ccccc1Cl	none (no result: UGM FP inh, Mtb bLac sens, Rv3671c protease)
COc1ccc(C(=O)NC2CCSC2=O)cc1 (stereo not given)	none | Vc quorum ag-2 inactive
Cc1cc(C(F)(F)F)nc(CCNC(=O)C2CCC(=O)N(Cc3cccc(F)c3)C2)n1 (stereo not given)	none
O=C(c1cccnc1)N(Cc1ccccc1)C(c1ccccc1)c1nc2ccccc2[nH]1 (stereo not given)	none (no result: UGM FP inh, Vc quorum ag-1, Mtb bLac sens, Rv3671c protease, MazEF act)
COc1ccccc1-c1cnc(C(O)c2cc(Cl)cc(Cl)c2)[nH]1 (stereo not given)	none (no result: UGM FP inh, Mtb bLac sens, Rv3671c protease, MazEF act)
C[C@H]1CN([C@@H](C)CO)S(=O)(=O)c2ccc(Br)cc2O[C@H]1CN(C)C(=O)c1cccnc1	none (no result: UGM FP inh, Mtb bLac sens, Rv3671c protease)
CCOC(=O)CC1C(=O)NCCN1C(=O)c1ccc(F)cc1F (stereo not given)	none
O=C(CC1NC(=O)NC1=O)Nc1ccc(Cl)cc1 (stereo not given)	none | Vc quorum ag-2 inactive
CN(CC(=O)Nc1c(Cl)cccc1Cl)C(=O)c1n[nH]c2ccccc12	none (no result: UGM FP inh) | Vc quorum ag-2 inactive
Cc1cc2c(ncn2C)c(NS(=O)(=O)c2cc(Cl)ccc2Cl)c1C	Vc quorum ag-1 17 | Vc quorum ag-2 inactive
CC(C)n1nnnc1SCC(=O)c1ccc2c(c1)OCCO2	Vc quorum ag-1 active | Vc quorum ag-2 inactive
